Screening data deposited in PubChem by several laboratories.
The list is not random: actives were taken first. Their share in the collection is about 3.2%.
NRP1-CendR mod: alters CendR peptide binding to human NRP-1; hit rate 0.85% among 360,000; AID 602438; inhibition, % at 25 µM; FAM-RPARPAR peptide binding to NRP-1, fluorescence polarization;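 active means inhibition or corrected inhibition above about 18%, plus a signal ratio from 0.5 to 1.5, limit read from the data, passing the limit was not always enough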
MEKK2 WT-MEK5: raises or lowers MEK5 binding to wildtype human MEKK2 PB1 domain; bead flow cytometry, Alexa488-MEK5 binding to MEKK2 WT; actives lie on both sides; binding response (% of control), % at 10 µM; AID 1531; hit rate 1.1% among 290,000; in the data active means binding response below about 67% or above about 130%
MEKK3 PB1 HTS: modulators (inhibitors or enhancers) of MEK5 binding to human MEKK3 PB1 domain. Q99759. bead-based flow cytometry, Alexa488-MEK5 binding to MEKK3; actives lie on both sides; 0 = blocked by unlabeled MEK5, 100 = vehicle. binding response (% of control), % at 10 µM. hit rate 1.4% among 290,000. AID 1529;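 active means binding response more than 3 SD above or below the average of its plate-row segment, actives on both sides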;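 further: Alexa488 bead fluorescence after subtracting the streptavidin-only scavenger bead signal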
Target sequence (Q99759 whole entry, looked up, the tested form may be a part): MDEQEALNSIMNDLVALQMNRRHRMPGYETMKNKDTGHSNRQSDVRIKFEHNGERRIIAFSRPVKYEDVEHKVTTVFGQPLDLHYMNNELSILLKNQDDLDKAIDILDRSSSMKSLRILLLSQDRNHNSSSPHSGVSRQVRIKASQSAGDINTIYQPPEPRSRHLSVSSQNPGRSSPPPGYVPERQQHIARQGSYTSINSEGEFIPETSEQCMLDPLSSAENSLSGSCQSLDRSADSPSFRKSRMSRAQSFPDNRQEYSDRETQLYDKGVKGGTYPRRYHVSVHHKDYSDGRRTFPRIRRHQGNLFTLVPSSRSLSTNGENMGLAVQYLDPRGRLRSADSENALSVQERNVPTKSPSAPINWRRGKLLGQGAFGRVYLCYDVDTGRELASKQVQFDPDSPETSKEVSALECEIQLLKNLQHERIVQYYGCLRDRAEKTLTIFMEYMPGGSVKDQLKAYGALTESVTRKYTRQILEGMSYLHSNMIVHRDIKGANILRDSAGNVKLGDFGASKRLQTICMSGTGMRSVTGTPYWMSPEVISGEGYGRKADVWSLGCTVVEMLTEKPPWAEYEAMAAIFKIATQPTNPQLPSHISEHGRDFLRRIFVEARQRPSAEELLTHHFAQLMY
SKN-1 block: blocks SKN-1 activity in C. elegans. C. elegans VP596 Pgst-4::GFP/RFP ratio, acrylamide-induced, 24 h. inhibition, % at 21.8 µM. hit rate 0.49% among 360,000. AID 624304;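 active means interference check ratio from 0.5 to 1.5 plus GFP to RFP signal ratio inhibition reaching or exceeding a fixed threshold, cut at about 30% in these data, passing the limit was not always enough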
MEKK2 mut-MEK5: signal of MEK5 binding to mutant human MEKK2 PB1 domain; hit rate 0.35% among 290,000; bead flow cytometry, Alexa488-MEK5 binding to MEKK2 mutant; percent response, % at 10 µM; in the data active means percent response above about 24%, passing the limit was not always enough
MEKK2wt confirm: raises or lowers MEK5 binding to wildtype human MEKK2, retest. binding response (% of control), % at 10 µM. shares compounds with MEKK3 PB1 HTS. hit rate 2.4% among 5,900. bead flow cytometry, Alexa488-MEK5 binding to MEKK2 WT; actives lie on both sides; in the data active means binding response below about 16% or above about 210%; inactive means in between
MEKK2mut-MEK5: signal of MEK5 binding to mutant human MEKK2, retest; hit rate 2% among 5,900; bead flow cytometry, Alexa488-MEK5 binding to MEKK2 mutant; AID 1893; shares compounds with MEKK3 PB1 HTS; percent response, % at 10 µM; in the data active means percent response mostly above about 71%, no sharp cut-off; inactive means mostly below about 38%;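 further: higher means compound restores mutant binding toward wildtype level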
MEKK3 confirm: MEKK3-MEK5 PB1 inhibition, single concentration confirmation. hit rate 1.8% among 5,900. binding response (% of control), % at 10 µM. bead flow cytometry, Alexa488-MEK5 binding to MEKK3; active compounds read low. shares compounds with MEKK3 PB1 HTS. AID 1894;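 active means binding response below 72% of control, or above a set upper limit, though filed actives all read lower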;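 further: 100% = DMSO only wells and 0% = binding blocked by excess unlabeled MEK5; lower values mean stronger disruption of MEK5 binding to MEKK3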
Starred values were filed as active, the others as inactive; x = no result shown; [ ] = remark or other dose.

SMILES | NRP1-CendR mod | MEKK2 WT-MEK5 | MEKK3 PB1 HTS | SKN-1 block | MEKK2 mut-MEK5 | MEKK2wt confirm | MEKK2mut-MEK5 | MEKK3 confirm
Cc1ccccc1OCc1n[nH]c(=S)n1-c1cccc(Cl)c1 | 13.7 | 111.0 | 112.0 | 12.1 | 24.0* | 103.0 | -2.0 | 102.0
CCCn1c(CN2CCN(C(=O)c3ccco3)CC2)nc2cc(S(=O)(=O)N(C)C)ccc21 | 7.4 | x | x | -6.7 | x | x | x | x
COC(=O)c1sccc1NC(=O)c1ccc(C)o1 | 11.8 | -1.0*[inhibitor] | 0.0*[inhibitor] | -3.5 | -21.0 | 92.0 | -2.0 | 99.0
O=[N+]([O-])c1ccc(N/N=C/c2sc(N3CCOCC3)nc2-c2ccccc2)c(S(=O)(=O)Nc2ccc(Cl)cc2)c1 | -55.8 | x | 11.0*[inhibitor] | 11.3 | -32.0 | 79.0 | -9.0 | 82.0
COc1ccc(-c2noc(CNC(=O)Nc3ccc(F)cc3)n2)cc1 | -7.3 | 90.0 | 95.0 | -9.4 | -7.0 | x | x | x
CCOc1cc(CNC(C)(C)CO)cc(Br)c1OCc1ccc(Cl)cc1Cl | 9.5 | 262.0* | 117.0 | 21.0 | 75.0* | 202.0 | 67.0 | 116.0
COC(=O)c1cccc(CC2(C)C(=O)Nc3cc(-c4ccccc4Cl)ccc32)c1 (stereo not drawn) | 5.7 | x | x | 1.1 | x | x | x | x
O=C(NCC1CCCO1)c1ccc2c(=O)n(CC3CCCO3)c(=S)[nH]c2c1 (stereo not drawn) | -1.7 | 3.0*[inhibitor] | 2.0*[inhibitor] | -23.0 | -18.0 | 97.0 | -4.0 | 101.0
CCN(CC)S(=O)(=O)c1ccc(C)c(NC(=O)Cn2cnc3cc([N+](=O)[O-])ccc3c2=O)c1 | -1.5 | 70.0 | 69.0*[inhibitor] | -6.1 | -15.0 | 96.0 | -2.0 | 96.0
CC(C)CCNC(=O)/C=C/c1ccc(Br)cc1 | -2.4 | 2.0*[inhibitor] | 2.0*[inhibitor] | 17.2 | -15.0 | 93.0 | -15.0 | 92.0
CCc1ccc(Nc2n[n+](-c3ccccc3)c(-c3ccc(OCc4ccccc4)cc3)s2)cc1 | 4.7 | 220.0* | 111.0 | 13.0 | 107.0* | 209.0* | 82.0* | 114.0
O=C(NC(Cc1c[nH]c2ccccc12)C(=O)Nc1ccc(F)cc1)c1cccs1 (stereo not drawn) | 5.9 | 106.0 | 128.0* | 10.6 | 3.0 | 97.0 | -1.0 | 98.0
COC(=O)c1ccc(CSc2nnc(NC(C)C)s2)o1 | -4.0 | 84.0 | 71.0*[inhibitor] | 0.4 | -2.0 | 108.0 | 0.0 | 101.0
CCOc1ccc(CCN2C(=S)N([C@@H](Cc3ccc(O)cc3)CN3CCCC3CN3C(=S)NC[C@@H]3Cc3ccc(O)cc3)C[C@@H]2CC(C)C)cc1 (stereo partly drawn) | 9.9 | x | x | 14.4 | x | x | x | x
COc1ccc2nc(NC(=O)Cn3cnc4ccccc4c3=O)sc2c1 | -23.8 | 49.0*[inhibitor] | 68.0*[inhibitor] | 1.1 | -31.0 | 102.0 | 2.0 | 100.0
CC(C)Oc1cc(NC(=O)CS(=O)CC(=O)Nc2cccc(C(F)(F)F)c2)c(Cl)cc1Cl (stereo not drawn) | -0.4 | 109.0 | 94.0 | 13.5 | 2.0 | x | x | x
Cc1cc(C(=O)N2CCC2(C)C(=O)NS(=O)(=O)c2cccc(OC(F)F)c2)nn1C (stereo not drawn) | -6.8 | x | x | 6.7 | x | x | x | x
C[C@@H]1CN([C@@H](C)CO)C(=O)c2cc(NS(C)(=O)=O)ccc2O[C@@H]1CN(C)S(=O)(=O)c1ccccc1 | -12.5 | x | x | 6.6 | x | x | x | x
NNC(=O)Cc1csc(-c2ccccc2)n1 | -4.1 | 100.0 | 105.0 | -6.8 | 12.0 | x | x | x
CCOC(=O)N1CCC(N2C(=O)c3ccccc3C2Nc2cc(C)cc(C)c2)CC1 (stereo not drawn) | 0.7 | 115.0 | 128.0* | -6.8 | 31.0 | 92.0 | -10.0 | 96.0
CN(C)CCN(C(=O)CCc1ccccc1)c1nc2c(F)cc(F)cc2s1 | 2.2 | 130.0 | 104.0 | 5.2 | 3.0 | x | x | x
COC(=O)c1ccc2c(c1C(=O)OC)CN(S(=O)(=O)C(C)(C)C)[C@@H]2CCO | -9.8 | x | x | 0.3 | x | x | x | x
CN1CCN(C(=O)C(=O)c2cn(CC(=O)N3CCOCC3)c3ccccc23)CC1 | 0.1 | x | x | -7.3 | x | x | x | x
CCCOc1ccc(N2C(=O)CC(N(CCc3ccccc3)C(=O)c3ccccc3)C2=O)cc1 (stereo not drawn) | -5.4 | 103.0 | 109.0 | -1.3 | -3.0 | x | x | x
